PubChem BioAssay (NCI)
The panel holds about 79,000 compounds, 15% with a hit somewhere; the sample as a whole holds those more often. Calls of active or inactive are those of the source. Cut-off read from the data, not from the text of the source: active = growth inhibition above about 70%; inactive = the rest.

Assays:
[1] = NCI Yeast Anticancer Drug Screen. Data for the mlh1 strain (AID 171);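 note: 0% = growth of vehicle-treated control cultures of the same strain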; conditions: S. cerevisiae mlh1 strain growth inhibition, hits give high values
Method in brief: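 Inhibition values reflect reduced yeast growth in the presence of compound, referenced to vehicle controls, using a strain chosen for its alteration in DNA repair or cell cycle control.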

[2] = NCI Yeast Anticancer Drug Screen. Data for the sgs1 strain (AID 173);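 note: 0% = growth of vehicle-only control cultures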; conditions: S. cerevisiae sgs1 mutant, hits give high values
Method in brief: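 Vehicle-treated cultures served as reference for growth inhibition of a yeast strain altered in DNA damage repair or cell cycle control after compound exposure.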

[3] = NCI Yeast Anticancer Drug Screen. Data for the mlh1 rad18 strain (AID 175); conditions: S. cerevisiae mlh1 rad18 strain growth inhibition, hits give high values
Method in brief: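 Inhibition values reflect reduced growth of mutant yeast versus vehicle-treated controls following compound exposure; the mutations affect DNA damage repair.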

[4] = NCI Yeast Anticancer Drug Screen. Data for the rad18 strain (AID 177); conditions: S. cerevisiae rad18 mutant growth inhibition, hits give high values
Method in brief: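 Steps: expose repair-mutant yeast to compound; measure growth; express as inhibition relative to vehicle control.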

[5] = NCI Yeast Anticancer Drug Screen. Data for the rad52 strain (AID 147);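 note: 0% = growth of vehicle-treated control cultures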; conditions: S. cerevisiae rad52 mutant growth inhibition, hits give high values
Method in brief: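 Inhibition of yeast growth, referenced to vehicle controls, was the measured output for a strain with defective DNA damage repair.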

[6] = NCI Yeast Anticancer Drug Screen. Data for the wt1 strain (AID 149);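 note: 0% = growth of vehicle-treated wt1 cultures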; conditions: S. cerevisiae wt1 strain (SPY 50644) growth inhibition, hits give high values
Method in brief: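 Measured: growth of wt1 yeast under compound versus vehicle treatment, reported as inhibition.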

[7] = NCI Yeast Anticancer Drug Screen. Data for the rad50EPP+ strain (AID 151);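 note: 0% = growth of vehicle-treated control cultures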; conditions: S. cerevisiae rad50 mutant strain, hits give high values
Method in brief: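 Genetically defined yeast (rad50EPP+, DNA damage repair alteration) is grown with compound, and inhibition of growth is expressed relative to vehicle-treated controls.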

[8] = NCI Yeast Anticancer Drug Screen. Data for the mgt1 strain (AID 153); conditions: S. cerevisiae mgt1 mutant growth inhibition, hits give high values
Method in brief: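 In the mgt1 strain, test compounds were added and growth inhibition was determined relative to vehicle-treated controls.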

[9] = NCI Yeast Anticancer Drug Screen. Data for the rad50 strain (AID 155);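 note: 0% = growth of vehicle-only cultures of the same strain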; conditions: S. cerevisiae rad50 strain growth inhibition, hits give high values
Method in brief: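 Growth of the mutant yeast was measured after compound exposure and referenced to vehicle-treated cultures.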

[10] = NCI Yeast Anticancer Drug Screen. Data for the mec2-1 strain (AID 157); conditions: S. cerevisiae mec2-1 strain, hits give high values
Method in brief: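 Each compound was tested on mec2-1 yeast, a strain altered in DNA damage repair or cell cycle control. Growth inhibition is reported relative to vehicle.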

[11] = NCI Yeast Anticancer Drug Screen. Data for the sgs1 mgt1 strain (AID 161);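 note: 0% = growth of cultures given vehicle only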; conditions: S. cerevisiae sgs1 mgt1 strain, hits give high values
Method in brief: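 Test agents were incubated with a DNA-repair-mutant yeast strain. Growth was then read and compared against vehicle-treated controls.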

[12] = NCI Yeast Anticancer Drug Screen. Data for the CLN2oe strain (AID 163);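 note: 0% = growth of vehicle-only control cultures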; conditions: S. cerevisiae CLN2oe strain, hits give high values
Method in brief: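 First, the altered yeast strain was treated with each compound; second, its growth was measured; finally, inhibition was derived by comparison with vehicle controls.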

[13] = NCI Yeast Anticancer Drug Screen. Data for the cln2 rad14 strain (AID 165);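 note: 0% = growth equal to vehicle treated cultures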; conditions: S. cerevisiae cln2 rad14 strain, hits give high values
Method in brief: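 Test compounds were added to cln2 rad14 yeast cultures; inhibition of growth was then determined by comparison with vehicle treatment.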

[14] = NCI Yeast Anticancer Drug Screen. Data for the bub3 strain (AID 167); conditions: S. cerevisiae bub3 mutant strain, hits give high values
Method in brief: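 Whole-cell yeast assay. The mutant strain was incubated with compounds, and growth inhibition was determined by comparison with vehicle-treated cells.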

[15] = NCI Yeast Anticancer Drug Screen. Data for the wt2 strain (AID 169);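 note: 0% = growth of vehicle-treated yeast cultures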; conditions: S. cerevisiae wt2 strain growth inhibition, hits give high values
Method in brief: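 The panel's yeast strains carry defined changes in DNA repair or cell cycle genes. Each strain is grown with compound, and growth loss is scored relative to vehicle.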

[16] = NCI Yeast Anticancer Drug Screen. Data for the rad14 strain (AID 159);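 note: 0% = growth of vehicle-treated control cultures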; conditions: S. cerevisiae rad14 strain growth inhibition, hits give high values
Method in brief: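 Here, inhibition of yeast growth was measured after compound exposure, using a strain with a genetic defect in DNA damage repair and vehicle-treated cultures as the reference.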

[17] = at 5.0 µM (retest, dose inferred, filed as 0.5)
[18] = at 50.0 µM (retest, dose inferred, filed as 5.0)

Measured: growth inhibition

CC(C)=CCC/C(C)=C/CN1C(=O)C=CC1=O
active: [1]; at 11.0 µM 98% | [1]; at 33.0 µM 99% | [1]; at 100.0 µM 99% | [2]; at 11.0 µM 99% | [2]; at 33.0 µM 100% | [2]; at 100.0 µM 99% | [3]; [18] 98% | [3]; at 50.0 µM 99.3% | [4]; at 11.0 µM 99% | [4]; at 33.0 µM 99% | [4]; at 100.0 µM 99%
inactive: [1]; at 1.2 µM -8% | [1]; at 3.7 µM 15% | [2]; at 1.2 µM 20% | [2]; at 3.7 µM 48% | [3]; [17] 69% | [4]; at 1.2 µM 4% | [4]; at 3.7 µM 32%

C/C1=C/C2OC(=O)C3(C)C2C(CC2(C)OC1=CC2=O)OC3(O)C(C)C (centres undefined)
inactive: [5]; at 1.2 µM -27% | [5]; at 3.7 µM -33% | [5]; at 11.0 µM -32% | [5]; at 33.0 µM -60% | [5]; at 100.0 µM -39% | [6]; at 1.2 µM -23% | [6]; at 3.7 µM -29% | [6]; at 11.0 µM -42% | [6]; at 33.0 µM -16% | [6]; at 100.0 µM -33% | [7]; at 1.2 µM -9% | [7]; at 3.7 µM -1% | [7]; at 11.0 µM 32% | [8]; at 1.2 µM -21% | [8]; at 3.7 µM -18% | [8]; at 11.0 µM 8% | [8]; at 33.0 µM 68% | [9]; at 1.2 µM -25% | [9]; at 3.7 µM -29% | [9]; [17] 16% | [9]; at 11.0 µM -38% | [9]; at 33.0 µM -57% | [9]; [18] 21% | [9]; at 50.0 µM 6.75% | [9]; at 100.0 µM -47% | [10]; at 1.2 µM -16% | [10]; at 3.7 µM -27% | [10]; [17] 18% | [10]; at 11.0 µM -27% | [10]; at 33.0 µM -18% | [10]; [18] 24% | [10]; at 50.0 µM -27.4% | [10]; at 100.0 µM -24% | [11]; [17] 21% | [12]; at 1.2 µM 4% | [12]; at 3.7 µM 22% | [12]; at 11.0 µM 13% | [12]; at 33.0 µM 0% | [12]; at 100.0 µM 10% | [13]; [17] 27% | [13]; [18] 29% | [13]; at 50.0 µM 7.4% | [14]; at 1.2 µM -8% | [14]; at 3.7 µM -19% | [14]; [17] 22% | [14]; at 11.0 µM -20% | [14]; at 33.0 µM -35% | [14]; [18] 16% | [14]; at 50.0 µM -16.7% | [14]; at 100.0 µM -28% | [15]; at 1.2 µM 8% | [15]; at 3.7 µM 21% | [15]; at 11.0 µM 27% | [1]; at 1.2 µM 21% | [1]; at 3.7 µM 5% | [1]; at 11.0 µM 31% | [1]; at 33.0 µM 60% | [3]; [17] 24% | [3]; [18] 32% | [3]; at 50.0 µM -6.1% | [4]; at 1.2 µM -6% | [4]; at 3.7 µM -33% | [4]; at 11.0 µM -38% | [4]; at 33.0 µM -44% | [4]; at 100.0 µM -37%
active: [7]; at 33.0 µM 72% | [7]; at 100.0 µM 91% | [8]; at 100.0 µM 93% | [11]; [18] 87% | [11]; at 50.0 µM 82.4% | [15]; at 33.0 µM 79% | [15]; at 100.0 µM 91% | [1]; at 100.0 µM 90%

O=C1C=CC(=Nc2cccc3c2-c2ccccc2C3=O)O1
inactive: [5]; at 1.2 µM 3% | [5]; at 3.7 µM 16% | [5]; at 11.0 µM 67% | [6]; at 1.2 µM -2% | [6]; at 3.7 µM 8% | [6]; at 11.0 µM 42% | [7]; at 1.2 µM 4% | [7]; at 3.7 µM 24% | [7]; at 11.0 µM 61% | [9]; at 1.2 µM 3% | [9]; at 3.7 µM 19% | [9]; [17] 26% | [10]; at 1.2 µM 6% | [10]; at 3.7 µM 23% | [10]; [17] 36% | [16]; at 1.2 µM 5% | [16]; at 3.7 µM 18% | [11]; [17] 36% | [12]; at 1.2 µM -3% | [12]; at 3.7 µM 5% | [12]; at 11.0 µM 60% | [13]; [17] 14% | [14]; at 1.2 µM -7% | [14]; at 3.7 µM 0% | [14]; [17] 14% | [15]; at 1.2 µM -3% | [15]; at 3.7 µM 12% | [2]; at 1.2 µM 7% | [2]; at 3.7 µM 25% | [3]; [17] 28% | [4]; at 1.2 µM 8% | [4]; at 3.7 µM 23%
active: [5]; at 33.0 µM 97% | [5]; at 100.0 µM 98% | [6]; at 33.0 µM 99% | [6]; at 100.0 µM 99% | [7]; at 33.0 µM 89% | [7]; at 100.0 µM 97% | [9]; at 11.0 µM 79% | [9]; at 33.0 µM 98% | [9]; [18] 99% | [9]; at 50.0 µM 99.5% | [9]; at 100.0 µM 97% | [10]; at 11.0 µM 75% | [10]; at 33.0 µM 99% | [10]; [18] 99% | [10]; at 50.0 µM 99.5% | [10]; at 100.0 µM 99% | [16]; at 11.0 µM 94% | [16]; at 33.0 µM 99% | [16]; at 100.0 µM 98% | [11]; [18] 99% | [11]; at 50.0 µM 99.6% | [12]; at 33.0 µM 99% | [12]; at 100.0 µM 98% | [13]; [18] 99% | [13]; at 50.0 µM 98.7% | [14]; at 11.0 µM 72% | [14]; at 33.0 µM 97% | [14]; [18] 99% | [14]; at 50.0 µM 99.7% | [14]; at 100.0 µM 98% | [15]; at 11.0 µM 79% | [15]; at 33.0 µM 99% | [15]; at 100.0 µM 99% | [2]; at 11.0 µM 83% | [2]; at 33.0 µM 99% | [2]; at 100.0 µM 99% | [3]; [18] 99% | [3]; at 50.0 µM 85% | [4]; at 11.0 µM 83% | [4]; at 33.0 µM 99% | [4]; at 100.0 µM 98%
